Screening data deposited in PubChem BioAssay by National Center for Advancing Translational Sciences (NCATS).
HP1b binding inh = blocks HP1-beta chromodomain binding to methylated histone tails | AlphaScreen HP1-beta / biotin-H3K9me3 peptide binding | hit rate 0.56% among 390,000 | P83916 | Potency, µM (highest dose often 114 µM), usual class: inhibitors; note: nearly all actives have a fitted effect of over 70% in size
Target sequence (P83916 whole entry, looked up): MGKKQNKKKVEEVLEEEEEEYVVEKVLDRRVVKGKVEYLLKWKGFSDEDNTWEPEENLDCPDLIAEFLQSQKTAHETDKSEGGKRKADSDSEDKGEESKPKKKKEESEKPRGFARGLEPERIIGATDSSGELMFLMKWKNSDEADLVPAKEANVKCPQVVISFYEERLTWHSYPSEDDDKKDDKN
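Compound inhibition of the preformed complex between 50 nM HP1-beta and 50 nM biotinylated H3K9me3 peptide was read by AlphaScreen. Buffer was PBS pH 7.4 with 0.01% Tween-20. Incubations ran 30 min at room temperature, with 10 ug/mL donor/acceptor beads.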
BAZ2B block = inhibitors of human BAZ2B bromodomain; Q9UIF8; AlphaScreen BAZ2B-H3K14Ac peptide displacement; Potency, µM (series often up to 114 µM), usual class: inhibitors; hit rate 4.4% among 360,000; AID 504333; note: nearly all actives have a fitted effect of over 60% in size
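BAZ2B 50 nM plus b-H3(5-23)K14Ac 50 nM, PBS pH 7.4/0.01% Tween-20, 30 min RT; compound added (max 110 uM), 30 min RT; streptavidin donor/Ni-chelate acceptor beads 10 ug/mL final, 20 min dark; AlphaScreen read.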
Sfp inh = blocks B. subtilis Sfp PPTase activity | hit rate 3.5% among 310,000 | Potency, µM, actives largely listed as inhibitors | Q9F4F7 | Biochemical Sfp PPTase activity, qHTS | AID 1490;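 note: the enzyme is Sfp with the accession as filed and its product quenches rhodamine fluorescence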
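After 15 min at room temperature with compound, 15 nM Sfp received 5 uM rhodamine-CoA plus 12.5 uM BHQ-2-ybbR (50 mM Hepes pH 7.6, 10 mM MgCl2). Rate came from the fluorescence difference over 30 min, ex 525/em 598 nm.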
G9a inh = G9a (human) methyltransferase inhibition. Q96KQ7. Potency, µM (titrated, usually from 102 µM), usual class: inhibitors. G9a H3K9 monomethylation, AlphaScreen, 2 h. hit rate 8.8% among 350,000; note: nearly all actives have a fitted effect of over 75% in size
Target sequence (Q96KQ7 913-1193 limits assumed): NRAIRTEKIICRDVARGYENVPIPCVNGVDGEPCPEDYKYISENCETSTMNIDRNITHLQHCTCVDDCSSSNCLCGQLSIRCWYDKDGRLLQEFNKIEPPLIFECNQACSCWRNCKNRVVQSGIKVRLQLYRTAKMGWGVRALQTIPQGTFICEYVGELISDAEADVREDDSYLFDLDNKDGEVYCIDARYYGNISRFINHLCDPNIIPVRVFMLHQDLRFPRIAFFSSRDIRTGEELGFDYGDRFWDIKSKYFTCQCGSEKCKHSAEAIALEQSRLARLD
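G9a (20 nM) preincubated 15 min RT with compounds, then 500 nM biotinylated H3K9 peptide and 20 uM SAM added; 2 h RT reaction. Monomethyl-H3K9 product detected by AlphaScreen with anti-H3K9me1 antibody, streptavidin donor and anti-rabbit IgG acceptor beads.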
JMJD2A Tudor inh = JMJD2A Tudor domain (human) inhibition; AlphaScreen JMJD2A-Tudor / H3K4me3 peptide binding; AID 504339; Potency, µM (titrated, usually from 114 µM), hits mostly inhibitors; O75164; hit rate 4.4% among 390,000; note: nearly all actives have a fitted effect of over 50% in size
L3MBTL1 inh = blocks human L3MBTL1 | AlphaScreen L3MBTL1–H3K9me1 peptide binding | Potency, µM (doses to about 57.1 µM), usual class: inhibitors | hit rate 0.66% among 230,000; note: nearly all actives have a fitted effect of over 60% in size
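L3MBTL1 (50 nM) pre-complexed 30 min with biotinylated H3(1-15)K9me1 peptide (75 nM), then compounds added for 30 min at room temperature; AlphaScreen streptavidin donor/nickel chelate acceptor beads (10 ug/mL final) read after 30 min dark incubation.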
Hits are given with their value; i = inactive; ? = inconclusive; nt = no result given; [ ] = dose if it differs, or a comment. This is a sample that favours compounds with a hit; in the whole collection about 12% have one here. Calls come from the whole dose curve; as a rule, active = well fitted curve in the direction sought with a large enough effect; inconclusive = small, poorly fitted or top-dose-only effect, or another doubt; inactive = no such curve, though single readings can be large; an effect the other way counts as inactive or inconclusive.

SMILES | HP1b binding inh | BAZ2B block | Sfp inh | G9a inh | JMJD2A Tudor inh | L3MBTL1 inh
Cc1ccccc1OCCCCCCN1CCNCC1 | i | nt | nt | nt | i | nt
Cn1c(C(=O)NCc2ccc(F)cc2)cc2cc(S(=O)(=O)N3CCCCC3)ccc21 | i | i | nt | i | i | nt
S=c1[nH]nc(-c2cccs2)n1/N=C/c1cn(-c2ccccc2)nc1-c1cccs1 | i | ? | i | nt | ? | nt
Cc1ccc(C(=O)O)cc1-n1c(C)cc(C=O)c1C | i | 79µM | i | ? | i | ?
CCCN(CCC)C(=O)c1ccc2c(c1)S(=O)(=O)c1ccccc1C2=O | i | i | i | 79µM | ? | nt
C/C(=N/NS(=O)(=O)c1ccc(C)cc1C)c1ccc2c(c1)OCO2 | i | i | ? | nt | i | nt
O=[N+]([O-])c1cccnc1N1CCCCC1 | i | i | i | i | ? | i
Nc1c(S(=O)(=O)c2ccccc2)c2nc3ccccc3nc2n1Cc1ccco1 | i | i | 20µM | i[12.7 µM] | i | i
Cc1ccc(C)c(CN2C(=O)c3ccccc3S(=O)(=O)c3ccc(C(=O)Nc4cc(F)ccc4F)cc32)c1 | i | i | nt | i | i | nt
O=C1NCCCC1C(=O)N/N=C/c1cc([N+](=O)[O-])ccc1O (stereo unspecified) | i | 50.1µM | i | i[12.7 µM] | 39.8µM | i
O=P(O)(O)O | nt | nt | i | i | nt | nt
CC(C)CC(=O)NC1CC(=O)N(c2ccc3c(c2)OCCO3)C1 (stereo unspecified) | i | i | nt | i | 100µM | nt
CCCOC(C(=O)OC1CCN(C)CC1)(c1ccccc1)c1ccccc1 | nt | nt | i | ? | nt | nt
Cc1cccc(NS(=O)(=O)c2ccc3c(c2)CCN3C(=O)C2CCC2)c1 | i | nt | nt | i | i | nt
COc1ccc(S(=O)(=O)N2CCCCC2)cc1NC(=O)CCc1nc2ccccc2c(=O)[nH]1 | i | i | nt | ? | i | i
CCc1ccc(CNCc2c(C(=O)O)n(Cc3ccc(C)cc3)c3cc(C)ccc23)cc1 | i | ? | nt | i | i | nt
Cc1nc(SCC(=O)Nc2ccccc2C)cc(-c2ccccc2)n1 | i | i | nt | i | i | nt
Cc1ccc(C)c(-c2nn(-c3cc(N4CCN(CCO)CC4)ccc3[N+](=O)[O-])c(=O)c3ccccc23)c1 | ? | 44.7µM | i | 39.8µM | 35.5µM | i
CCOc1ccc(S(=O)(=O)NCC(c2ccc(N(C)C)cc2)N2CCc3ccccc32)cc1 (stereo unspecified) | ? | 6.31µM | nt | ? | 12.6µM | nt
CC1CN(C(=O)/C(=C/c2ccco2)NC(=O)c2ccccc2)CC(C)O1 (stereo unspecified) | i | i | i | 35µM | i | nt
COC(=O)CSc1nc(-c2ccc(C)cc2)c2c(c1C#N)CCCC2 | i | i | ? | i[2.33 µM] | i | nt
OB(O)c1csc2ccccc12 | i | nt | i | nt | i | nt
N#Cc1cccc(NC(=O)COC(=O)CCc2nc3ccccc3c(=O)[nH]2)c1 | i | i | i | 13µM | i | nt
CCc1ccc(-n2nc(C)c3c(C(=O)Nc4cc(C)ccc4C)cc(C)nc32)cc1 | i | i | nt | i | i | nt
Cc1cccc(/C=N/n2c(C3CCCCC3)n[nH]c2=S)c1 | i | ? | 79µM | 2.5µM | 56µM | nt
SMILES | HP1b binding inh | BAZ2B block | Sfp inh | G9a inh | JMJD2A Tudor inh | L3MBTL1 inh
Cc1cc(C)c2c(=O)n(CC(=O)N3CCC(N4CCCCC4)CC3)sc2n1 | 3.5µM | i | 8.9µM | 1µM | 3.2µM | nt
Cc1ccc(C)c(CN2CCN(c3ncccn3)CC2)c1 | ? | ? | i | nt | 20µM | i
Cc1cc(O)c(NC(=O)c2ccc(Br)o2)cc1C | i | 50µM | i | i[12.7 µM] | i | i
CCCCOc1ccc(C2(C)NC(=O)NC2=O)cc1 (stereo unspecified) | i | i | i | i | 15.8µM | i
COc1ccccc1/C=C/C=N/n1c(C2CCCCC2)n[nH]c1=S | ? | i | i | 3.2µM | ? | i
CC1(C)CC(=O)C(C=NCCN2CCN(C3CC(=O)N(c4cccc(Br)c4)C3=O)CC2)=C(O)C1 (stereo unspecified) | i | i | i | 71µM | i | i
N#CC1=C(N)Oc2ccc3ccc(O)cc3c2C1c1cccnc1 (stereo unspecified) | i | i | i | i | i | i
N#Cc1sc2nc(-c3cccs3)cc(-c3ccccc3)c2c1N | i | i | 45µM | i[2.33 µM] | i | i
Cc1ccc2nc(SCC(=O)N(CC(C)C)c3c(N)n(CC(C)C)c(=O)[nH]c3=O)[nH]c2c1 | i | i | i | ? | i | nt
O=C1OC2(c3ccc(O)cc3Oc3cc(O)ccc32)c2ccccc21 | nt | nt | i | ? | nt | nt
COC(=O)C1=C(C(=O)OC)[C@@H]2N(C)c3ccccc3[C@@]23C[C@@H](C(=O)OC)N(S(=O)(=O)c2ccc(C)cc2)C3=N1 | nt | nt | i | nt | nt | nt
CCc1ccc(C2CC(=O)c3c([nH]c(C(=O)OCC4CCCCC4)c3C)C2)cc1 (stereo unspecified) | i | i | nt | i | i | nt
COc1cccc(-n2c(=S)sc3c(=O)n(-c4ccccc4OC)c(=S)[nH]c32)c1 | i | ? | i | ? | ? | nt
Cc1ccc(S(=O)(=O)N2CCN(S(=O)(=O)c3ccccc3)C2c2ccc(N(C)C)cc2)cc1 (stereo unspecified) | i | ? | i | 8.91µM | ? | nt
Cn1nccc1C(=O)NC(=S)Nc1sc2c(c1C#N)CCCCC2 | i | i | i | 50µM | i | i
CC1CCCN(C(=O)COC(=O)CNS(=O)(=O)c2ccc3ccccc3c2)C1 (stereo unspecified) | i | i | nt | 7.08µM | i | i
COc1ccc(-c2cc(=O)c3ccccc3o2)cc1 | i | i | i | i[12.7 µM] | i | nt
CCOc1cc(/C=C2\CN(CC)C/C(=C\c3ccc(O)c(OCC)c3)C2=O)ccc1O | i | 50µM | i | 28µM | 56µM | nt
CCOc1ccc(N2CSC3=C(C#N)C(c4ccco4)CC(=O)N3C2)cc1 (stereo unspecified) | i | 44.7µM | 3.16µM | 1.78µM | i | nt
O=C(NC(=S)Nc1cccc(F)c1)c1cccc([N+](=O)[O-])c1 | i | i | ? | ? | ? | nt
N#CC1(c2ccccc2)CCC(NCCc2ccccc2)CC1 (stereo unspecified) | i | 56µM | i | 25µM | 50µM | nt
O=C1CN(C(=O)C2CCCCC2)C(c2ccccc2)c2cc(F)ccc2N1 (stereo unspecified) | i | i | nt | i | i | nt
CCc1ccccc1NC(=O)c1cccc(NC(=O)/C=C/c2ccco2)c1 | i | i | 20µM | ? | i | i
O=C1CC(=O)N(CCNc2ncc(C(F)(F)F)cc2Cl)C(=O)N1 | i | i | i | i | i | i
COC(=O)c1sc(N2C(=O)c3oc4ccccc4c(=O)c3C2c2cccs2)nc1C (stereo unspecified) | i | i | i | 14µM | i | i
SMILES | HP1b binding inh | BAZ2B block | Sfp inh | G9a inh | JMJD2A Tudor inh | L3MBTL1 inh
O=C(CSc1nc2ccccc2s1)Nn1cnnc1 | i | ? | i | i[12.7 µM] | i | nt
Cc1ccc(-n2nnnc2SCC(=O)N(CC(C)C)c2c(N)n(CC(C)C)c(=O)[nH]c2=O)cc1 | i | i | i | i | i | i
Cc1c(P(=S)(c2ccccc2)c2ccccc2)[n+]2ccccc2n1CCCc1ccccc1 | nt | nt | nt | nt | i | nt
CCN1/C(=C\C=C2\C(=O)N(C)C(=S)N2C)Sc2ccccc21 | ? | nt | 40µM | ? | i[11.4 µM] | nt
CCN(CC)CCCn1c(-c2ccccc2)nc2c(N3CCOCC3)nc(C)nc21 | nt | nt | i | nt | nt | nt
C/C(=N\NS(=O)(=O)c1ccccc1)c1cc(Cl)cc(Cl)c1O | i | ? | i | 45µM | i | i
